Experiments:
Test in all cases: DAPPL (digital affinity profiling via proximity ligation, sequencing); 10 mM Tris-HCl pH 7.5, 50 mM NaCl, 1 mM DTT, 4% glycerol, room temperature, 30 min; GST-TFs on glutathione beads, 16-mer random dsDNA library, 0.1% formaldehyde crosslink after washing; high values mean tight binding
Settings in all cases: protein: recombinant; tags: N-terminal GST; dsDNA, one strand shown
SPI1 = SPI1 (Homo sapiens, UniProt P17947 1-270)
How it was run: (§1)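 Human transcription factors fused to GST were expressed in yeast, captured on glutathione beads, given DNA barcodes and pooled with a GST-only negative control. Pools were incubated with 200 nmole of a 16-mer random double-stranded DNA library in Tris/NaCl/DTT/glycerol buffer at room temperature for 30 min. They were then washed, crosslinked with 0.1% formaldehyde, proximity-ligated (BsaI/T4 ligase, 1 h, 37 °C), PCR-amplified and sequenced on an Illumina NextSeq500. Binding signal is each 6-mer's read frequency for a factor divided by its frequency for the GST control.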

ELF3 = molecular target: T1, ELF3 (Homo sapiens, UniProt P78545 1-371)
T1 sequence: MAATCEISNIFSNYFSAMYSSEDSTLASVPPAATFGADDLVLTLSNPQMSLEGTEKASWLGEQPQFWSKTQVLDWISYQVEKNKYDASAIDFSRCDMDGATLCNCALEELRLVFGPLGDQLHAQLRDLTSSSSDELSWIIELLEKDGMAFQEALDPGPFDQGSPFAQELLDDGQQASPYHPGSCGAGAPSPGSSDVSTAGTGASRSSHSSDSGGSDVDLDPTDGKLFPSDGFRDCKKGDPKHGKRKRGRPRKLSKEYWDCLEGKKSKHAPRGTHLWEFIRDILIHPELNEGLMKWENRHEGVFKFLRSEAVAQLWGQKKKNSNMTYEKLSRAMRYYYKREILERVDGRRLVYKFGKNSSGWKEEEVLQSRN
How it was run: as §1

ETV6 = ETV6 (Homo sapiens, UniProt P41212 1-452)
How it was run: as §1

GABPA = molecular target: T2, GABPA (Homo sapiens, UniProt Q06546 1-454)
T2 sequence: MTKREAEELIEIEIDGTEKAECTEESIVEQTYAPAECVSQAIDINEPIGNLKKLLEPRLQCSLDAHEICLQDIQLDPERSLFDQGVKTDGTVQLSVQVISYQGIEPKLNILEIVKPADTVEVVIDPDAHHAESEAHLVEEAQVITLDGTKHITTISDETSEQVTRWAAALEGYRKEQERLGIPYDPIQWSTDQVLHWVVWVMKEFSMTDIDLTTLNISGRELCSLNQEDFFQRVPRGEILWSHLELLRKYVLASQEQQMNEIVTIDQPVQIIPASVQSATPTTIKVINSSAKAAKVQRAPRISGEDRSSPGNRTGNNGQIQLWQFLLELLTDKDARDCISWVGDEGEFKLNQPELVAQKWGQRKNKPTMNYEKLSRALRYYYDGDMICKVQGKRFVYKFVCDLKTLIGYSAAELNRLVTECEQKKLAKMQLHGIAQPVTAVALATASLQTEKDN
How it was run: as §1

CRX = CRX (Homo sapiens, UniProt O43186 1-299)
How it was run: as §1

SPDEF = molecular target: T3, SPDEF (Homo sapiens, UniProt O95238 1-335)
T3 sequence: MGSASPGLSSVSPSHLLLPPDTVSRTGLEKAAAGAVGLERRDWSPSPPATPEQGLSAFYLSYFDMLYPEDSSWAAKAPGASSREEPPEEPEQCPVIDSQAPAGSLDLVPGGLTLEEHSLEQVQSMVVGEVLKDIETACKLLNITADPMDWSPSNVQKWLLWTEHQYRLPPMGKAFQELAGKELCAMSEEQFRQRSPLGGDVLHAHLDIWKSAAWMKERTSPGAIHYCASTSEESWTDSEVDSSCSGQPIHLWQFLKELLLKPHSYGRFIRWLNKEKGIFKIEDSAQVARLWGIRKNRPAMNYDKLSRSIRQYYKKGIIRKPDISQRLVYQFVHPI
How it was run: as §1

ERG = molecular target: T4, ERG (Homo sapiens, UniProt P11308 1-479)
T4 sequence: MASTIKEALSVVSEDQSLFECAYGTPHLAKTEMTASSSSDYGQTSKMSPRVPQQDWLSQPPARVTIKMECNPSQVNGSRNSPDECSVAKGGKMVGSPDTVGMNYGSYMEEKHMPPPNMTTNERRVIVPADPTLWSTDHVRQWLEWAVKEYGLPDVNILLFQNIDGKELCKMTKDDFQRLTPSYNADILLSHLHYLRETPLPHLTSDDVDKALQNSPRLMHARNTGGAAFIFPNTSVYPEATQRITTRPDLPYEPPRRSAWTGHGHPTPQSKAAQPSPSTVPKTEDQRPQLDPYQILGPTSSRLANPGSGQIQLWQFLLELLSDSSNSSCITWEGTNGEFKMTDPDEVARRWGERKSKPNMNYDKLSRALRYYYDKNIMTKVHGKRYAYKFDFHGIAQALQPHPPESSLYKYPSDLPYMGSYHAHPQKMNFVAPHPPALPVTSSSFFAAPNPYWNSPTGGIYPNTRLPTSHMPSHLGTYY
How it was run: as §1

EHF = molecular target: T5, EHF (Homo sapiens, UniProt Q9NZC4 1-300)
T5 sequence: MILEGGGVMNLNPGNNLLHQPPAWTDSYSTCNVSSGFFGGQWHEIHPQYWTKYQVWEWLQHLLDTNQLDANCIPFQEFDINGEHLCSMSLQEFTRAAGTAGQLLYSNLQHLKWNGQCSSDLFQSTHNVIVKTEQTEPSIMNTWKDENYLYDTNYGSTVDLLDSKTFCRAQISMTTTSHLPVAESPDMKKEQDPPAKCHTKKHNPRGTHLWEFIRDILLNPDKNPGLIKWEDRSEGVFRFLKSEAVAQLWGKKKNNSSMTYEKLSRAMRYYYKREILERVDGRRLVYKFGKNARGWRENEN
How it was run: as §1

SPIB = SPIB (Homo sapiens, UniProt Q01892 1-262)
How it was run: as §1

ETV1 = ETV1 (Homo sapiens, UniProt P50549 1-477)
How it was run: as §1

ETS2 = molecular target: T6, ETS2 (Homo sapiens, UniProt P15036 1-469)
T6 sequence: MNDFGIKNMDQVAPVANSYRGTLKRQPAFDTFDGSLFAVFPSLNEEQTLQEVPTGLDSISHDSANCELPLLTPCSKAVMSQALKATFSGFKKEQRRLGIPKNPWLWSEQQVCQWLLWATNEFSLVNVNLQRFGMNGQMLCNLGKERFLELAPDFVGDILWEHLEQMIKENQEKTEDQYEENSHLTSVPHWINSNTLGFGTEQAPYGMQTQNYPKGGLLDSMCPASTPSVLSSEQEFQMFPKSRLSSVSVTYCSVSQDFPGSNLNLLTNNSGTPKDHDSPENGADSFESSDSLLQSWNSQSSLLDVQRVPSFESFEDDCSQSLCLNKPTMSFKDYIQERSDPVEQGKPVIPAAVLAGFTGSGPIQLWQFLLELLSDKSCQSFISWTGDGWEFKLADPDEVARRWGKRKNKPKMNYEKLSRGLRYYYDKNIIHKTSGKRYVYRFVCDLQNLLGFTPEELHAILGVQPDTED
How it was run: as §1

ETV7 = molecular target: T7, ETV7 (Homo sapiens, UniProt Q9Y603 1-341)
T7 sequence: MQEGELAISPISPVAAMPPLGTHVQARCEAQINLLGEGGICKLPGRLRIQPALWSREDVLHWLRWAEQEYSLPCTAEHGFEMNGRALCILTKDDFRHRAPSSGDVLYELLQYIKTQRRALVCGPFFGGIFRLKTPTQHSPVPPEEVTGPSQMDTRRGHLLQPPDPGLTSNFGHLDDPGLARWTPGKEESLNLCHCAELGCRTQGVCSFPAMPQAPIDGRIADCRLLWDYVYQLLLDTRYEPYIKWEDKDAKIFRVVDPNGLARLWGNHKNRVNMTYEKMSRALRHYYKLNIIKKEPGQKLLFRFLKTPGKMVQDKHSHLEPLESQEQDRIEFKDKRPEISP
How it was run: as §1

ELF5 = molecular target: T8, ELF5 (Homo sapiens, UniProt Q9UKW6-2 1-255)
T8 sequence: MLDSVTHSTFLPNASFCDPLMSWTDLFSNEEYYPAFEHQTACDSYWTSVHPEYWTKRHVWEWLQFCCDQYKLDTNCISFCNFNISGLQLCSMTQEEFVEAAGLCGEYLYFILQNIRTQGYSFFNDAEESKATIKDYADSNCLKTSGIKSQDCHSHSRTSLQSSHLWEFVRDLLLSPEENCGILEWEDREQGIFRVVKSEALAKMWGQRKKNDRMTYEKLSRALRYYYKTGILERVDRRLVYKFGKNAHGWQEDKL
How it was run: as §1

ETV3 = molecular target: T9, ETV3 (Homo sapiens, UniProt P41162-2 1-143)
T9 sequence: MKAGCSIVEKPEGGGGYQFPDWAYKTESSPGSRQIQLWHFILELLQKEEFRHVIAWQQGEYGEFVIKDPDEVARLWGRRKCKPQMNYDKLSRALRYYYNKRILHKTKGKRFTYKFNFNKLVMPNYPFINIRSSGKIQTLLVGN
How it was run: as §1

ERF = molecular target: T10, ERF (Homo sapiens, UniProt P50548 1-548)
T10 sequence: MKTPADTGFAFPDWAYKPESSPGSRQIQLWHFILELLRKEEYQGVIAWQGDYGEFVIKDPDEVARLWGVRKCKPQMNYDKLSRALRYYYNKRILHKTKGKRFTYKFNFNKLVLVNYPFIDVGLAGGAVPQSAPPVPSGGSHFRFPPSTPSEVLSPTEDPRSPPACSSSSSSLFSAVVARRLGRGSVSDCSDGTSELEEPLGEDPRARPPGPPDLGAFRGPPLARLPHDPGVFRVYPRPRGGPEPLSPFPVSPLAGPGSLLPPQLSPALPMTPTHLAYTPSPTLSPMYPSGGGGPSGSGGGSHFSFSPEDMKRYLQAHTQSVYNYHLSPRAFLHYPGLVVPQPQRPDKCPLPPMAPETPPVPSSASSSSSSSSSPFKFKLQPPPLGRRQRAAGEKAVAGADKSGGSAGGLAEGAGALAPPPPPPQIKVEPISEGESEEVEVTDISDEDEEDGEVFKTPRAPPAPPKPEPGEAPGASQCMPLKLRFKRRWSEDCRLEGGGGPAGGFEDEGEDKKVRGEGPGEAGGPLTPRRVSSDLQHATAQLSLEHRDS
How it was run: as §1

CRX, sequence (O43186 whole entry): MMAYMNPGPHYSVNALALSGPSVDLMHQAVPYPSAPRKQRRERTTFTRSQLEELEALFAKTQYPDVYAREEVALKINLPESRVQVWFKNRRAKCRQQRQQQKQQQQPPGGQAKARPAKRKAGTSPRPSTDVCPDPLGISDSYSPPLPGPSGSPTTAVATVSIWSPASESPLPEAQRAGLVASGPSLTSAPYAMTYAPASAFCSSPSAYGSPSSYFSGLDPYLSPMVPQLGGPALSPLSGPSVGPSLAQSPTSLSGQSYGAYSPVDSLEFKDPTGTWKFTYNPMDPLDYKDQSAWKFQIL
ETV6, sequence (P41212 whole entry): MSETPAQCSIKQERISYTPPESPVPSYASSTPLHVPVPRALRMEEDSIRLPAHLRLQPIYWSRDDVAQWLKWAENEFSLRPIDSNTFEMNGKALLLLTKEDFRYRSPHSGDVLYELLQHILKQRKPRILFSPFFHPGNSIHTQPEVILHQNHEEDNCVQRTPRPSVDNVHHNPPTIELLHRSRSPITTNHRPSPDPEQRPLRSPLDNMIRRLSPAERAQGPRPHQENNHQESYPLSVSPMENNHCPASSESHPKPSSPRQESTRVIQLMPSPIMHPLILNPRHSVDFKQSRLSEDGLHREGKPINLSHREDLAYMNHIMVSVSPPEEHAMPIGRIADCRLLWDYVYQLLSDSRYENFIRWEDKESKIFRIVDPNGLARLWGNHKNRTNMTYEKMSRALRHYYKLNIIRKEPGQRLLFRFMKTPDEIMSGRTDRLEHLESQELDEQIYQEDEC
ETV1, sequence (P50549 whole entry): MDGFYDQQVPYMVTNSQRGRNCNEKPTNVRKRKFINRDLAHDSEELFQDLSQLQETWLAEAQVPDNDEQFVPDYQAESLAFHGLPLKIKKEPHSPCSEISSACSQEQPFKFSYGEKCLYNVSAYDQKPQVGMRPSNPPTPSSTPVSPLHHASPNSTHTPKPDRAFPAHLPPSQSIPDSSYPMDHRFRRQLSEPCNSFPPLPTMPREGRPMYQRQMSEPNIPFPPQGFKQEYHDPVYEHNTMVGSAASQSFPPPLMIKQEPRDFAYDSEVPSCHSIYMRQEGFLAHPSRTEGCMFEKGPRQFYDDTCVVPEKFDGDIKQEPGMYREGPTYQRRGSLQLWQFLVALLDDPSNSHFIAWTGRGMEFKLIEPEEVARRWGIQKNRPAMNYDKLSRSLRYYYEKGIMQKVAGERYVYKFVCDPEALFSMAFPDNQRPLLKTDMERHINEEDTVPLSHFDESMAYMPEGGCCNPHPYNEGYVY
SPIB, sequence (Q01892 whole entry): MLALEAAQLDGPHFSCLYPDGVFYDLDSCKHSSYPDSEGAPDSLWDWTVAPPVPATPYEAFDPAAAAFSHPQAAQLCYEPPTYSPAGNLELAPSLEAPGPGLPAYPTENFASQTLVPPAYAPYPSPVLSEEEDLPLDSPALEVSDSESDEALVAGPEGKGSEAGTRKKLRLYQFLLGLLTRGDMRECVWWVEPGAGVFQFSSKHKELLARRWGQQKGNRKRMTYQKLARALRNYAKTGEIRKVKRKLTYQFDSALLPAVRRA

## AGTACG
SPI1
  binding signal: 1.02 fold enrichment (6-mer frequency, TF over GST control)
ELF3
  binding signal: 1.01 fold enrichment (6-mer frequency, TF over GST control)
ETV6
  binding signal: 1.03 fold enrichment (6-mer frequency, TF over GST control)

## AAGGGA
SPI1
  binding signal: 1.07 fold enrichment (6-mer frequency, TF over GST control)
ELF3
  binding signal: 1.03 fold enrichment (6-mer frequency, TF over GST control)

## CGCCGT
GABPA
  binding signal: 1.01 fold enrichment (6-mer frequency, TF over GST control)

## TATCGG
CRX
  binding signal: 1.1 fold enrichment (6-mer frequency, TF over GST control)

## GGTTGT
ELF3
  binding signal: 1.06 fold enrichment (6-mer frequency, TF over GST control)
SPDEF
  binding signal: 1.03 fold enrichment (6-mer frequency, TF over GST control)

## GGATGA
ERG
  binding signal: 1.01 fold enrichment (6-mer frequency, TF over GST control)
EHF
  binding signal: 1 fold enrichment (6-mer frequency, TF over GST control)
SPIB
  binding signal: 1.06 fold enrichment (6-mer frequency, TF over GST control)
CRX
  binding signal: 1.11 fold enrichment (6-mer frequency, TF over GST control)
ETV1
  binding signal: 1.05 fold enrichment (6-mer frequency, TF over GST control)
ETS2
  binding signal: 1.1 fold enrichment (6-mer frequency, TF over GST control)
SPDEF
  binding signal: 1.11 fold enrichment (6-mer frequency, TF over GST control)
ETV7
  binding signal: 1.06 fold enrichment (6-mer frequency, TF over GST control)
ELF5
  binding signal: 1.11 fold enrichment (6-mer frequency, TF over GST control)
ETV3
  binding signal: 1.03 fold enrichment (6-mer frequency, TF over GST control)

## GAAAGG
ELF3
  binding signal: 1.03 fold enrichment (6-mer frequency, TF over GST control)
ERF
  binding signal: 1 fold enrichment (6-mer frequency, TF over GST control)
ETV7
  binding signal: 1.02 fold enrichment (6-mer frequency, TF over GST control)

— PMC7862700, “An all-to-all approach to the identification of sequence-specific readers for epigenetic DNA modifications on cytosine”
